The record followed here is ChEMBL document CHEMBL3988442, “University of Dundee, Small-Polar-MMV Screening Library” (2021).

SMILES strings stand for the structures. Screen size: about 48,000 compounds; about 13,000 (27%) showed an effect of 50% or more. Some of the results follow.

This assay has as its system Wolbachia pipientis. Briefly: Anti-Wolbachia Cell-Based Screen. It counts as functional. On the set-up: scale not given: in the data most compounds retested in dose-response had high values. Particulars: 5 µM.
For `CCCc1cc(NCCCC2CCOC2)n2nccc2n1` (centres undefined), the “Percent Effect” value is reported as -21.79%. The value for `CCc1cn[nH]c1C1CCCN(C(=O)c2noc(C)c2COC)C1` (centres undefined) was -6.588%; that for `Cc1ccc2nc(C3CCN(CCO)CC3)nn2c1` was -22.16%. Regarding `O=C(CCc1ccc(F)cc1)NS(=O)(=O)c1ccc2c(c1)OCCCO2`, the “Percent Effect” value came out at 20.72%. On to `O=C(CCSc1ccccc1F)N1CCN(c2cnccn2)CC1`, for which the “Percent Effect” value was 4.662%. For the compound `CCOc1ncccc1C(=O)Nc1c(C)cnn1CC1CC1`, the “Percent Effect” value is on record as 12.64%.

On to `COCC1c2nnn(C)c2CCN1C(=O)COc1ccccc1OC` (centres undefined), for which the “Percent Effect” value turned out to be 111.7%. For `CCN(CC)C(=O)C1CCC(=O)N(CCc2cccc(F)c2)C1` (centres undefined), the “Percent Effect” value is given as 5.387%. In the case of `CCc1c(C)nc2n(c1=O)CC(C(=O)Nc1ccccc1F)CS2` (centres undefined) it was -0.8379%; in that of `CN(C)C(=O)Cn1ccc2cc(NC(=O)N3CCOCC3)ccc21`, -7.307%; in that of `CC(C)(C)OC(=O)N1CCC(NCc2cnn(C(C)(C)C)c2)CC1`, -19.8%. The value for `N#Cc1cccc(N2CCC3(CCC(=O)N(CC(N)=O)C3)CC2)n1` was -17.91%; that for `CCn1cc(CNc2ccc(Br)c(OC)c2)cn1` was 3.911%; that for `CC(NS(C)(=O)=O)C(=O)N(C)Cc1csc(-c2cccs2)n1` (centres undefined) was -6.188%.

As for `COCCn1c2c(ccc1=O)CCN(C(=O)CC1CC1)CC2`, the “Percent Effect” value is recorded as 117%. Turning to `Cc1cc(CS(=O)(=O)N(C)C(C)c2ccc(F)cc2)on1` (centres undefined), the “Percent Effect” value stood at -9.775%. In the case of `CS(=O)(=O)Cc1nc(CN2CCC(C(F)(F)F)CC2)cs1`, the “Percent Effect” value was -5.539%.

With `Cl.Cl.Cn1cnc2c(N3CCCC3)nc(C3CCNCC3)cc21`, the “Percent Effect” value was found to be -10.47%. Regarding `O=C(Nc1cn[nH]c1)N(CCCO)C1CCc2ccccc21` (centres undefined), the “Percent Effect” value was determined as -15.52%. As for `CO[C@H]1C[C@@H](O)C12CCN(C(=O)c1cccc(CCC(C)(C)O)c1)CC2`, the “Percent Effect” value is given as -1.029%.

Regarding `COc1cccc(-c2ccc(CNC(=O)c3ccc(=O)n(C)c3)cc2)c1`, the “Percent Effect” value is recorded as 0.1145%. The value for `CC(NCCN1CCN(C(=O)C2CCCC2)CC1)c1cnn(C)c1` (centres undefined) was 3.842%; that for `CN1CCOCC12CCN(Cc1ccoc1)CC2.O=C(O)C(F)(F)F.O=C(O)C(F)(F)F` was 109%; that for `O=C(O)C(F)(F)F.c1cnc(N2CCO[C@H]3[C@H](OCC4CC4)CC[C@@H]32)nc1` was 118.2%. The value for `Cc1csc(C2(NCc3nc(-c4ccco4)no3)CCCC2)n1` was -16%.

Regarding `O=S(=O)(C1CC1)N1CCC(Cn2cccn2)CC1`, the “Percent Effect” value is on record as 1.748%. The value for `O=C(C[S+]([O-])Cc1ccccc1F)N1CCc2sccc2C1` (centres undefined) was 15.13%; that for `CCn1ccnc1CN(C)C(C(=O)O)c1ccc(C(C)(C)C#N)cc1` (centres undefined) was -18.43%.

On to `COCCCC1CCCN(C(=O)CCc2cc(O)no2)C1` (centres undefined), for which the “Percent Effect” value is -11.88%. Take `Cc1nc(C)n(CC2CN(Cc3cccc4c3OCCO4)CCO2)n1` (centres undefined): the “Percent Effect” value is -0.04658%. In the case of `COc1ncccc1CNC1CCc2c(ccc(=O)n2CC2CC2)C1.O=C(O)C(F)(F)F.O=C(O)C(F)(F)F` (centres undefined) it was 98.83%; in that of `Cc1ncc(CNC2CC(=O)N(CCc3cccc(Cl)c3)C2)n1C` (centres undefined), 82.2%; in that of `Cc1c(Cl)ccc2ccc(NC(CO)CO)nc12`, -19.83%. In the case of `Cc1ccc2c(n1)N(Cc1csc(C)n1)CCN(C1CCOC1)C2.O=C(O)C(F)(F)F.O=C(O)C(F)(F)F` (centres undefined) it was 9.97%; in that of `O=C(NCC1CCC2(CC1)OCCO2)c1ccncc1F`, -3.003%.

Consider `CCc1csc(C2CCCN(C(=O)CCn3cc(C)cn3)C2)n1` (centres undefined), for which the “Percent Effect” value is -1.231%. For `c1ccc(Cc2noc(CNC3CCc4ncnn4C3)n2)cc1` (centres undefined), the “Percent Effect” value is listed as -0.1669%. Turning to `COc1ccc(CNC(=O)N2CCN(CC(O)C3CC3)CC2)cc1.Cl` (centres undefined), the “Percent Effect” value was 99.74%. The value for `CS(=O)(=O)N1CCC(NC(=O)COc2ccc(Br)cc2Cl)CC1` was 124.9%; that for `Cc1nn(C)c(Cl)c1C1CCCN1CC(=O)NCc1ccco1` (centres undefined) was 93.09%; that for `OCC1CCCN(Cc2c(C3CCCC3)[nH]c3ncccc23)C1` (centres undefined) was 82.97%.

Turning to `CNC(=O)CCS(=O)(=O)Cc1nnnn1-c1ccccc1`, the “Percent Effect” value was 7.116%. In the case of `Cn1cnnc1S(=O)(=O)C1CCN(S(=O)(=O)C2CC2)CC1`, the “Percent Effect” value is listed as -4.739%. Take `c1ccc(OCCNc2ncnc3sc4c(c23)CCNC4)cc1`: the “Percent Effect” value amounted to 38.96%.

In the case of `COC(=O)C(NC(=O)C1CCC1)c1cc(F)ccc1F` (centres undefined), the “Percent Effect” value is 101.8%. In the case of `CC(C)c1noc(CN(C)C(c2ccc(F)cc2)c2cccnc2)n1` (centres undefined) it was 7.35%; in that of `CCn1c(N)nc2cc(C(=O)N3CCN(CC(F)(F)F)CC3)cnc21`, -2.793%; in that of `COCc1nc(CNC(=O)C(C)n2ccnc2C(C)C)no1` (centres undefined), -16.22%. The value for `Cc1nc(C)n(CC2CCCN(CCC(=O)N3CCCCC3)C2)n1` (centres undefined) was -10.32%.
